From PubChem BioAssay
TDP1 inh – inhibitors of human tyrosyl-DNA phosphodiesterase TDP1; recombinant TDP1, AlphaScreen DNA substrate cleavage; Potency, µM (highest dose often 130 µM), hits mostly inhibitors; 0.28% of 350,000 active; AID 485290; also: nearly all actives have a fitted effect of over 40% in size
Target sequence (Q9NUW8 whole entry, looked up): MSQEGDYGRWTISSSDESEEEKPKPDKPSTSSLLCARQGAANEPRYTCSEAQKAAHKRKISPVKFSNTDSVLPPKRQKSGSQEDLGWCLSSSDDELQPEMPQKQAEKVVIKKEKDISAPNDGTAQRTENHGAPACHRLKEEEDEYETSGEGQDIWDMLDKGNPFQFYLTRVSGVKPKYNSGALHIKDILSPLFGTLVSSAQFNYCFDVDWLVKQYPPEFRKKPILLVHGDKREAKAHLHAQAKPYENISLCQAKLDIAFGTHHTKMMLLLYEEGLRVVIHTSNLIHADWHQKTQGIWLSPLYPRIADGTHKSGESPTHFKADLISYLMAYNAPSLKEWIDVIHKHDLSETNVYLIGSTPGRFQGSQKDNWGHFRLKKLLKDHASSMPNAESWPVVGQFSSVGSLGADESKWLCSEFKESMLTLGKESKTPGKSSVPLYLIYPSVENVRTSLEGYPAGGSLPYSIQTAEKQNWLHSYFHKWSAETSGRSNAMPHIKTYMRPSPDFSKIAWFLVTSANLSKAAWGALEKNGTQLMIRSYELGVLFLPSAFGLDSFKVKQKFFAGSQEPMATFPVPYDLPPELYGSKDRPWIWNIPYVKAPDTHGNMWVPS
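Enzyme-compound mixtures sat 15 min at room temperature, followed by a 5 min reaction with 15 nM final substrate and 10 min with AlphaScreen beads. Recombinant human Tdp1 was used at 1 nM final.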
IL1B secr inh – inhibitors of inflammasome signaling (IL-1 beta secretion) | THP-1 LPS/ATP IL-1B secretion, AlphaLISA, 16 h; stronger effect = lower value | activity change, % at 57.5 µM | 4.7% of 360,000 active; in the data active = activity change below about -50%; inconclusive = mostly about -30% to -49%
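Secreted IL-1B measured by AlphaLISA bead assay after 16 h compound exposure of THP-1 cells; compounds (final up to 57.5 uM) added 1 h before LPS (250 ng/mL) and ATP (1.25 mM) stimulation; lower signal means less secretion.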
HepG2 viability – HepG2 cytotoxicity, counter-screen for TGF-b inhibitors | HepG2 CAGA-GFP viability, ATP luminescence, 18 h | Potency, µM (titrated, usually from 46.1 µM), actives largely listed as cytotoxic | 0.76% of 410,000 active
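HepG2 CAGA-GFP cells (1000/well, DMEM with 1% FBS) received compound, then TGF-beta at 500 pg/mL final, and were incubated 18 hours at 37 degrees C. Viability was read by CellTiter-Glo luminescence. Media-only wells were set as complete cell-killing and DMSO as no toxicity.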
DT40 TDP1 no CPT – qHTS for Inhibitors of human tyrosyl-DNA phosphodiesterase 1 (TDP1): qHTS in cells in absence of CPT; DT40 Tdp1-/- hTDP1 cells, no CPT, ATP luminescence, 48 h; Potency, µM (titrated, usually from 46.2 µM), usual class: inhibitors; 15% of 420,000 active; AID 686978, 2013; also: nearly all actives have a fitted effect of over 55% in size
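Chicken DT40 Tdp1-/- cells complemented with human TDP1, screened without camptothecin (DMSO vehicle only), 400 cells/well. Compounds pin-transferred, cells incubated at 37 °C for at least 48 hr. Growth read as ATP-dependent luminescence (CellTiter-Glo, 30 min at RT).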
TGFb inhibitor – TGF-b pathway inhibition. Potency, µM (highest dose often 46.1 µM), actives largely listed as inhibitors. 1.2% of 410,000 active. AID 588855. HepG2 CAGA-GFP TGF-b/SMAD3 reporter, GFP fluorescence, 18 h; TGF-beta stimulated, 500 pg/mL final; also: nearly all actives have a fitted effect of over 65% in size
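First, reporter cells (HEPG2 CAGA-GFP) rested 2 h at 37 degrees C. Next, compounds were pinned in and TGF-beta added to 500 pg/mL final. After 18 h, GFP was imaged per cell and summed per well.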
TDP1 cell CPT – growth inhibition of DT40 Tdp1-/-;hTDP1 cells with camptothecin (screen for TDP1 inhibitors). Potency, µM (titrated, usually from 46.2 µM), most hits filed as inhibitors. 12% of 420,000 active. chicken DT40 Tdp1-/-;hTDP1 cells + 20 nM CPT, ATP luminescence, 48 h; also: nearly all actives have a fitted effect of over 55% in size
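Chicken DT40 Tdp1-/- cells complemented with human TDP1, 400 cells/well, exposed to compounds plus 20 nM camptothecin for at least 48 h at 37 C; viability read as ATP content by CellTiter-Glo luminescence.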
Large screens that a line does not name were inactive. Shown are actives, neighbours in structure and some others; about 18% of the full set was active somewhere. Unless noted, calls follow the shape of the dose curve; as a rule, active = well fitted curve in the direction sought with a large enough effect; inconclusive = small, poorly fitted or top-dose-only effect, or another doubt; inactive = no such curve, though single readings can be large; an effect the other way counts as inactive or inconclusive.

CCc1nnc(NS(=O)(=O)c2ccc(NC(=O)c3ccccc3O)cc2)s1	none (no result: TDP1 inh)
Cc1cn2c(=O)cc(COC(=O)c3ccc(NC(=O)COc4ccc(C)c(C)c4)cc3)nc2s1	none (no result: IL1B secr inh)
COc1ccccc1N1C(=O)c2cccnc2C1=O	none
CCCCOc1ccc(C(O)(CCN2CCOCC2)c2ccccc2)cc1 (stereo not drawn)	DT40 TDP1 no CPT inconclusive, TDP1 cell CPT inconclusive (no result: TDP1 inh)
O=C1Nc2ccc(S(=O)(=O)Nc3ccccc3O)c3cccc1c23	none (no result: IL1B secr inh)
Cc1ccc(C(=O)N(CCN2CCCCC2)CC2CCCN(C3CCCC3)C2)s1 (stereo not drawn)	DT40 TDP1 no CPT 21µM, TDP1 cell CPT inconclusive
Cn1c(=O)oc2cc(S(=O)(=O)N3CCC(C(=O)N4CCN(c5ccccc5F)CC4)CC3)ccc21	DT40 TDP1 no CPT 18.4µM, TDP1 cell CPT inconclusive (no result: IL1B secr inh)
COc1ccc(C(=O)COc2cccc(NC(=O)c3ccco3)c2)cc1	DT40 TDP1 no CPT 18µM, TDP1 cell CPT inconclusive
Cc1cc(N2CCCCC2)n2ncc(-c3ccc(Cl)cc3)c2n1	DT40 TDP1 no CPT inconclusive, TDP1 cell CPT 13µM
CO[C@H]1[C@H](NC(=O)c2ccsc2)c2ccccc2C12CCN(Cc1cc3ccccc3o1)CC2	DT40 TDP1 no CPT inconclusive (no result: TDP1 inh, IL1B secr inh, HepG2 viability, TGFb inhibitor)
CSc1nc(-c2ccc(Cl)cc2)c(C#N)c(=O)n1C	none
COc1ccc(CN2CCCN(CC(=O)Nc3cc(C)ccc3C)S2(=O)=O)cc1	DT40 TDP1 no CPT 21µM, TGFb inhibitor inconclusive, TDP1 cell CPT 21µM (no result: IL1B secr inh)
Cc1nn(C)c(C)c1S(=O)(=O)N1CCCC(C(=O)N2CCN(c3ccccc3)CC2)C1 (stereo not drawn)	DT40 TDP1 no CPT 23µM, TDP1 cell CPT 16µM
COc1ccc(CCNC(=O)c2cnn(-c3ccc(F)cc3)c2C2CCN(C(=O)OC(C)(C)C)CC2)cc1OC	DT40 TDP1 no CPT inconclusive, TGFb inhibitor inconclusive, TDP1 cell CPT inconclusive (no result: IL1B secr inh)
Cc1ccc(C(=O)C(C)Oc2cccc(NC(=O)c3ccco3)c2)cc1 (stereo not drawn)	DT40 TDP1 no CPT 26µM, TDP1 cell CPT inconclusive
Cc1cccc2sc(NC(=O)C3c4ccccc4Oc4ccccc43)nc12	DT40 TDP1 no CPT inconclusive, TDP1 cell CPT 12µM
CCNc1ncc2nc(C)c(=O)n(C3CC3)c2n1	none (no result: TDP1 inh, IL1B secr inh, HepG2 viability, TGFb inhibitor)
CC(C)(C)OC(=O)N1CCC(c2c(C(=O)NCc3ccccc3)cnn2-c2ccc(F)cc2)CC1	DT40 TDP1 no CPT 18µM, TDP1 cell CPT 23µM (no result: IL1B secr inh)
COC1(OC)N=C(N)C2(C#N)C(c3ccc4c(c3)OCO4)C12C#N (stereo not drawn)	DT40 TDP1 no CPT inconclusive, TDP1 cell CPT 8.2µM
CCn1c(=O)n(CC)c2cc(N3CCCC3)c(NC(=O)Nc3cc(C)cc(C)c3)cc21	DT40 TDP1 no CPT 18µM, TDP1 cell CPT 21µM (no result: IL1B secr inh)
COc1ccc(OC)c(NC(=O)CCN2CCN(c3ccccc3F)CC2)c1	DT40 TDP1 no CPT 13µM, TDP1 cell CPT 29µM
COc1ccc(CN(C(=O)c2ccccc2Br)C2CCS(=O)(=O)C2)cc1 (stereo not drawn)	none (no result: TDP1 inh)
CCOc1cc2[nH]c(=S)n(C3CCN(Cc4ccccc4)CC3)c(=O)c2cc1OCC	DT40 TDP1 no CPT inconclusive
Cc1c(Cc2ccccc2)sc(/N=C/c2c(O)ccc3ccccc23)c1C(N)=O	DT40 TDP1 no CPT inconclusive, TDP1 cell CPT 23µM
O=C(c1ccccc1)c1ccc2nc(-c3ccco3)c(-c3ccco3)nc2c1	DT40 TDP1 no CPT 21µM, TGFb inhibitor inconclusive, TDP1 cell CPT 21µM
COc1ccc(OC)c(CCNC(=O)CS(=O)(=O)Cc2nc(-c3ccccc3Cl)oc2C)c1	IL1B secr inh -52, DT40 TDP1 no CPT inconclusive, TDP1 cell CPT inconclusive
Cc1ccc(S(=O)(=O)N2CC(=O)Nc3ccccc32)c(C)c1NS(C)(=O)=O	TDP1 cell CPT inconclusive (no result: TDP1 inh)
COc1ccc(-c2cc(-c3ccccc3)nc(NN)n2)cc1OC	IL1B secr inh inconclusive, DT40 TDP1 no CPT inconclusive, TDP1 cell CPT 3.7µM
O=C(Cn1c(=O)n(Cc2nc(-c3ccccc3)no2)c(=O)c2cc3c(cc21)OCO3)Nc1cccc(C(F)(F)F)c1	DT40 TDP1 no CPT 9.2µM, TDP1 cell CPT 13µM (no result: IL1B secr inh)
CC1(c2nnc(-c3ccc(Cl)cc3)o2)CC(c2ccc(Cl)cc2)=NO1 (stereo not drawn)	none
CC(C)(C)[C@@H]1COC(=O)[C@@H](Cc2ccc(F)cc2)CC/C=C\C[C@@H](CC(=O)N(CCO)Cc2ccccc2)C(=O)N1	DT40 TDP1 no CPT inconclusive, TDP1 cell CPT 23µM
COc1ccccc1CNC(=O)C(C)NS(=O)(=O)c1ccc(Br)cc1 (stereo not drawn)	DT40 TDP1 no CPT inconclusive
Cc1cc(C)nc(N2CCN(C(=O)c3ccc(S(=O)(=O)N4CCCCCC4)cc3)CC2)n1	DT40 TDP1 no CPT 16.4µM, TDP1 cell CPT 25.9µM
CCNC(=O)COC(=O)c1cc(S(=O)(=O)N2CCCc3ccccc32)ccc1Cl	IL1B secr inh -94.4
